Among the test systems are DU-145 prostate; K-562 leukemia; MALME-3M melanoma; MDA-MB-231 breast; RXF 393 renal; SF-268 CNS; SF-295 CNS; SF-539 CNS; UACC-257 melanoma; M14 melanoma.
Assay in all cases: NCI-60 one-dose screen, 48 h (100 = growth as untreated, 0 = no growth, -100 = all killed)
Holding throughout (details): 10 µM unless noted

This is part of a sample that, as a whole, favours compounds with a hit. Of some 83,000 tested, about 20% had one in any assay.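 Plates (96-well) were seeded with cells, treated with compound at one concentration, and incubated for 48 hours before percent growth was determined.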 Unmarked numbers belong to inactive results. The source made the active and inactive calls. How the source made its calls: active means growth percent below 10; inactive means the rest.

Take `CC1(C)c2ccccc2C(=O)C1(Br)Cc1ccccc1` (stereo not given): the growth in the assay on DU-145 prostate is 92.5%; in the assay on K-562 leukemia, 42.7%; with MALME-3M melanoma, 121%; in the assay on MDA-MB-231 breast it was 105%; in the assay with RXF 393 renal, 83.5%; with SF-268 CNS, 89.6%. Besides, the growth in the assay on SF-295 CNS is 85.7%; in the assay on SF-539 CNS, 89.9%; with UACC-257 melanoma, 99.4%; with M14 melanoma it was 89.1%.

As for `Cc1ccncc1C(=O)O`, the growth with DU-145 prostate was 101%; in the assay with K-562 leukemia, 116%; in the assay on MALME-3M melanoma, 96.2%; in the assay on MDA-MB-231 breast it was 101%; in the assay with RXF 393 renal it was 118%; with SF-268 CNS, 94.8%. The growth with SF-295 CNS was 99.8%; with SF-539 CNS, 94.4%; with UACC-257 melanoma, 102%; in the assay with M14 melanoma it was 100%.

With `N=C(N)N=Nc1ccc(O)cc1`, the growth with DU-145 prostate was 80.4% [100 µM]; in the assay on K-562 leukemia, 17% [100 µM]; with MALME-3M melanoma, 85.2% [100 µM]; with MDA-MB-231 breast it was 103% [100 µM]; with RXF 393 renal, 20.8% [100 µM]; in the assay on SF-268 CNS it was 77.5% [100 µM]. Further, the growth with SF-295 CNS was 8.54% [100 µM] (active); in the assay with SF-539 CNS it was 15.2% [100 µM]; in the assay with UACC-257 melanoma, 95.6% [100 µM]; in the assay on M14 melanoma it was 81.6% [100 µM].

Regarding `C=C(C)[C@@H]1CC[C@]2(C(=O)O)CC[C@]3(C)[C@H](CC[C@@H]4[C@@]5(C)C/C(=C/c6ccc(OC)cc6)C(=O)C(C)(C)[C@@H]5CC[C@]43C)[C@@H]12`, the growth in the assay on DU-145 prostate is 34.4%; with K-562 leukemia it was 15.6%; in the assay on MALME-3M melanoma it was 42.2%; in the assay with MDA-MB-231 breast it was 32.4%; in the assay with RXF 393 renal, 43.9%; in the assay on SF-268 CNS it was 38.8%. Besides, the growth in the assay with SF-295 CNS is 11.9%; in the assay on SF-539 CNS it was 22.1%; in the assay with UACC-257 melanoma it was 31.1%; in the assay on M14 melanoma, 25.3%.

`COc1ccc2[nH]c(-c3ccc(Cl)cc3)cc(=O)c2c1`: the growth in the assay on DU-145 prostate is 105%; in the assay with K-562 leukemia it was 97.4%; in the assay with MALME-3M melanoma it was 98.6%; with MDA-MB-231 breast, 95.6%; in the assay with RXF 393 renal, 111%; in the assay on SF-268 CNS, 98.2%. The growth was 97% in the assay with SF-295 CNS, 99.9% in the assay with SF-539 CNS, 98% in the assay on UACC-257 melanoma and 95.1% in the assay on M14 melanoma.

On to `COc1ccc(OCC(CO)N2CCN(c3ccccc3)CC2)cc1` (stereo not given), for which the growth in the assay on DU-145 prostate was 111%; in the assay with K-562 leukemia, 126%; in the assay on MALME-3M melanoma it was 82.7%; in the assay with MDA-MB-231 breast, 97%; in the assay with RXF 393 renal it was 119%; in the assay on SF-268 CNS, 95.8%. In addition, the growth is 101% in the assay with SF-295 CNS, 98.5% with SF-539 CNS, 96.1% in the assay on UACC-257 melanoma and 99.8% with M14 melanoma.

Regarding `N#CC1=C(N)Oc2c(c(N)nn2-c2ccccc2)C1c1ccc(Cl)cc1Cl` (stereo not given), the growth with DU-145 prostate is 105%; in the assay with K-562 leukemia it was 89.6%; with MALME-3M melanoma, 104%; in the assay with MDA-MB-231 breast, 97.4%; in the assay with RXF 393 renal it was 109%; with SF-268 CNS, 92%. For the same compound, the growth is 106% in the assay with SF-295 CNS, 94.3% with SF-539 CNS, 104% with UACC-257 melanoma and 96.7% in the assay on M14 melanoma.

On to `CC(C)(C)c1cc(-n2c(-c3ccc(Cl)cc3)nc3cc(C(=O)Nc4ccc(Cl)cc4)ccc32)n[nH]1`, for which the growth was 79.8% with DU-145 prostate; 41.2% with K-562 leukemia; 75.4% in the assay with MALME-3M melanoma; 79.8% in the assay on MDA-MB-231 breast; 65.7% with RXF 393 renal; 69.7% in the assay on SF-268 CNS. For the same compound, the growth in the assay on SF-295 CNS was -2.36% (active); with SF-539 CNS it was 82.9%; in the assay on UACC-257 melanoma, 81.1%; in the assay with M14 melanoma it was 62.7%.

Take `O=C1NC(c2ccc(Cl)c(Cl)c2)=C/C1=C\c1ccccc1`: the growth in the assay with DU-145 prostate is 95.9%; with K-562 leukemia, 72.6%; with MALME-3M melanoma, 63.3%; in the assay with MDA-MB-231 breast, 69.9%; in the assay on RXF 393 renal, 65.2%; in the assay on SF-268 CNS, 92.3%. The growth in the assay on SF-295 CNS was 52.2%; in the assay on SF-539 CNS, 84.7%; in the assay with UACC-257 melanoma, 98.2%; with M14 melanoma, 90.9%.

Turning to `Cn1cc(-c2csc(-c3cn(CCNC(=O)OC(C)(C)C)c4ccccc34)n2)c2cccnc21`, the growth is 101% in the assay on DU-145 prostate; 56.2% in the assay with K-562 leukemia; 82.8% in the assay with MALME-3M melanoma; 82.9% in the assay on MDA-MB-231 breast; 105% in the assay with RXF 393 renal; 90.5% with SF-268 CNS. Besides, the growth was 97.7% in the assay on SF-295 CNS, 93.1% with SF-539 CNS, 92.2% in the assay with UACC-257 melanoma and 61.1% in the assay with M14 melanoma.

In the case of `CN1CCN(c2ccc3nc(-c4[nH]ncc4Nc4ncnc5[nH]ccc45)[nH]c3c2)CC1`, the growth is 7.18% (active) with DU-145 prostate; 7.3% (active) in the assay on K-562 leukemia; -16.6% (active) in the assay with MALME-3M melanoma; -13% (active) in the assay with MDA-MB-231 breast; -71.7% (active) in the assay with RXF 393 renal; -9.53% (active) with SF-268 CNS. The growth is -1.58% (active) in the assay with SF-295 CNS, -43.6% (active) with SF-539 CNS, 11.7% in the assay with UACC-257 melanoma and 3.42% (active) in the assay on M14 melanoma.

As for `Cc1ccc(-c2ccc(/C=C(\C#N)c3nc(-c4ccco4)cs3)o2)cc1`, the growth with DU-145 prostate is 108%; in the assay on K-562 leukemia, 95%; in the assay with MALME-3M melanoma, 109%; in the assay on MDA-MB-231 breast, 93%; in the assay with RXF 393 renal it was 136%; with SF-268 CNS it was 107%. Moreover, the growth with SF-295 CNS was 96.6%; in the assay with SF-539 CNS, 103%; with UACC-257 melanoma, 113%; in the assay with M14 melanoma, 93.7%.

With `O=c1[nH]ncc(Br)c1Br`, the growth is 54.4% in the assay on DU-145 prostate; 3.3% (active) in the assay with K-562 leukemia; -7.27% (active) with MALME-3M melanoma; 28.7% with MDA-MB-231 breast; -85.5% (active) in the assay on RXF 393 renal; -18.3% (active) in the assay with SF-268 CNS. In addition, the growth in the assay on SF-295 CNS was 102%; in the assay on SF-539 CNS, 93.5%; in the assay with UACC-257 melanoma, -36.7% (active); with M14 melanoma, -84.8% (active).

On to `O=C(/C=C/c1ccc2ccccc2c1)Nc1ncc(Cc2ccccc2)s1`, for which the growth in the assay with DU-145 prostate was 70.4%; in the assay on K-562 leukemia, 70.6%; with MALME-3M melanoma it was 51%; in the assay with MDA-MB-231 breast it was 28.5%; in the assay with RXF 393 renal, 93.3%; with SF-268 CNS, 73.8%. The growth in the assay with SF-295 CNS is 36.8%; in the assay on SF-539 CNS, 78.2%; with UACC-257 melanoma, 94.8%; with M14 melanoma, 59.8%.

These data come from PubChem BioAssay (NCI).
